The source made the active and inactive calls.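 The calls were made as follows: active = visually confirmed hit in the image check and inhibition above 20%; inconclusive = visually confirmed hit but inhibition not above 20%; inactive = no visual hit in the image check.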
assay: endothelial E-selectin expression blockers – imaging, HUVEC, immunofluorescence, MLSMR starter and 10KST1 sets, primary screen (AID 487); conditions: HUVEC TNFalpha-induced E-selectin immunofluorescence imaging, at 2 µM; inhibition: stronger effect = higher value; nuclei count: measured here: cell number, toxicity;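 as to inhibition: signal is fraction of cell area covered by stained E-selectin grains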;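 as to nuclei count: 100% = median nuclei count of all wells on the same plate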

Row | SMILES | inhibition | nuclei count
1 | CCOc1cccc(N2C(=O)CC(N(CCc3ccc(OC)c(OC)c3)C(=O)CC)C2=O)c1 (stereo not given) | 2.4% (inactive) | 120%
2 | CCOC(=O)CNC(=O)CNC(=O)c1ccc(OCC(C)C)cc1 | -9.7% (inactive) | 146%
3 | COc1cc(C(=O)Nc2ccc(O)cc2C(=O)O)ccc1OC(C)=O | 31.5% (inactive) | 95.3%
4 | Cc1cc(C)n(CC2CC(=O)N(c3ccc(F)c(Cl)c3)C2=O)n1 (stereo not given) | -64.8% (inactive) | 111%
5 | COC(=O)c1ccc(C2/C(=C(\O)c3cccc(OC)c3)C(=O)C(=O)N2CCCN(C)C)cc1 (stereo not given) | -82.8% (inactive) | 145%
6 | CCCC(CCC(=O)Nc1ccc(C(=O)OCC)cc1)C(=O)O (stereo not given) | -147% (inactive) | 152%
7 | C=C(C)CSc1nc(N)c2c3c(sc2n1)CCC3 | 2.9% (inactive) | 149%
8 | CCCCOC(=O)CCc1nc2ccccc2[nH]1 | -50.5% (inactive) | 195%
9 | CCc1nc2c(sc3nc(N4CCOCC4)c4c(c32)CC(C)(C)OC4)c(=O)o1 | -123% (inactive) | 140%
10 | COc1ccccc1-n1c(N)c(C(=O)NCC2CCCO2)c2nc3ccccc3nc21 (stereo not given) | -49.3% (inactive) | 160%
11 | CCC(=O)NC1(C(F)(F)F)C(=O)Nc2c1c(=O)[nH]c(=O)n2Cc1ccco1 (stereo not given) | -96.3% (inactive) | 167%
12 | Cn1c(=O)[nH]c2cc(Cl)cnc21 | -133% (inactive) | 108%
13 | O=C(COc1ccc(-c2nnc(N3CCCCC3)c3ccccc23)cc1)N1CCCCC1 | -58.5% (inactive) | 89.7%
14 | Cc1cccc(-c2nc(C#N)c(NC3CCCCC3)o2)c1 | -71.9% (inactive) | 134%
15 | CCCCSc1nnc2n(CCc3ccccc3)c(=O)c3c4c(sc3n12)COC(C)(C)C4 | -25.9% (inactive) | 170%
16 | CCCCc1nc(NCC2CCCO2)c(C#N)c2c1COC(C)(C)C2 (stereo not given) | -69.1% (inactive) | 135%
17 | Clc1ccc(-n2ncc3c(N4CCCC4)ncnc32)cc1 | -131% (inactive) | 94.9%
18 | COCCOC(=O)c1c(C)oc2ccc(OC(=O)COc3c(F)c(F)c(F)c(F)c3F)cc12 | -26.1% (inactive) | 98.8%
19 | CCc1cc(=O)oc2cc(C)c(CN3CCCC3)c(O)c12 | 27.1% (inactive) | 158%
20 | O=c1[nH]c2sc3c(c2c(=O)n1Cc1ccccc1)CCC3 | -99.8% (inactive) | 146%

Row | SMILES | inhibition | nuclei count
21 | CCOC(=O)CCNc1n[nH]c(=O)[nH]c1=O | -2.5% (inactive) | 107%
22 | COc1ccc(C2C=C(c3ccc(C)cc3)Nc3ncnn32)cc1 (stereo not given) | 22.6% (inactive) | 156%
23 | CCc1nc(N2CCOCC2)c(C#N)c2c1CCCC2 | -105% (inactive) | 121%
24 | COc1ccccc1C1/C(=C(/O)c2ccc(C)cc2)C(=O)C(=O)N1CCN1CCOCC1 (stereo not given) | -32.2% (inactive) | 133%
25 | N#CC(C#N)C(c1ccsc1)c1c(-c2ccccc2)[nH][nH]c1=O (stereo not given) | -88.8% (inactive) | 169%
26 | O=C(c1ccc(=O)oc1)N1CCN(C(c2ccccc2)c2ccccc2)CC1 | -22.1% (inactive) | 168%
27 | Nc1ccc2c3c(cccc13)CC2 | -74% (inactive) | 108%
28 | COCCNC(=O)C(C#N)c1nc2ccccc2nc1N1CCN(Cc2ccc3c(c2)OCO3)CC1 (stereo not given) | 11.8% (inactive) | 172%
29 | Cc1ccc(Cn2ncc3c(N4CCN(Cc5ccc(Cl)cc5)CC4)ncnc32)cc1 | -21.2% (inactive) | 134%
30 | COC(=O)c1[nH]c2ccc(Cl)cc2c1NC(=O)C1CC1 | -43.6% (inactive) | 120%
31 | CCCOc1ccccc1C(=O)NCCCC(=O)O | -31.2% (inactive) | 137%
32 | CCCOc1cccc(C2/C(=C(/O)c3ccc(F)cc3)C(=O)C(=O)N2CCN(C)C)c1 (stereo not given) | -51.1% (inactive) | 132%
33 | CCN(CC)c1nc(C)c2c(c1C#N)CC(C)(C)OC2 | -142% (inactive) | 118%
34 | CCC(=O)N(Cc1cccs1)C1CCOC(C)(C)C1 (stereo not given) | 6.3% (inactive) | 166%
35 | CCC(=O)Nc1c(C#N)c2nc3ccccc3nc2n1C1CCCCC1 | 6.8% (inactive) | 99.6%
36 | O=C(CN1C(=O)c2ccccc2S1(=O)=O)NCCSCc1ccco1 | -25.2% (inactive) | 142%
37 | CC12CN3CC(C)(CN(C1)C3c1ccc(Br)cc1O)C2 (stereo not given) | -162% (inactive) | 138%
38 | Clc1ccc(COc2ccccn2)c(Cl)c1 | -15.4% (inactive) | 138%
39 | CC1(C)NC(=O)N(CC(O)COc2cc3ccccc3cc2C(=O)N2CCCCC2)C1=O (stereo not given) | 5.9% (inactive) | 157%
40 | Cc1ccc(N(CN2C(=O)C3CC=CCC3C2=O)C(=O)c2ccco2)cc1Cl (stereo not given) | 32.8% (inactive) | 102%
